Compounds without any hit were thinned out: in the full panel of roughly 79,000, 15% have a hit. The source made the active and inactive calls. Rule as the data show it: active = growth inhibition above about 70%; inactive = the rest.

The results in this text go back to PubChem BioAssay (NCI).

The experiment can be described thus: NCI Yeast Anticancer Drug Screen. Data for the mlh1 rad18 strain (AID 175). Conditions: S. cerevisiae mlh1 rad18 strain growth inhibition; at 5.0 µM (retest, dose inferred, filed as 0.5); hits give high values. Put shortly:
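Read-out is yeast growth inhibition, calculated against vehicle-only controls. The compound was applied to a strain engineered with DNA damage repair alterations.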
For `CCC(c1ccc(OC)cc1)C(O)(CC)c1ccc(OC)cc1` (stereo not given), the growth inhibition was -3% (inactive).
On to `Cc1c(Cl)c(S(N)(=O)=O)cc2c1NC=NS2(=O)=O`, for which the growth inhibition is -3% (inactive).
As to `CCCCCCCCNc1ncnc2c1cnn2C`, the growth inhibition was 18% (inactive).
With `Cc1cc(N)c(C)c2c1[nH]c1ccc(Br)cc12`, the growth inhibition was 3% (inactive).
Next, `C(=C\c1cnnc2ccccc12)/c1ccco1`: 2% (inactive).
As to `Cc1cc(N(CCCCl)CCCCl)ccc1C=Nc1cccc(Cl)c1`, the growth inhibition is -10% (inactive).
As to `CCC[CH2][Sn]([CH2]CCC)([O]C(=O)c1cc(F)ccc1F)[O]C(=O)c1cc(F)ccc1F`, the growth inhibition is 20% (inactive).
On to `O=[N+]([O-])c1ccc(N2N=NC(CN3CCOCC3)C2N2CCOCC2)cc1` (stereo not given), for which the growth inhibition is 3% (inactive).
On to `O=CC(I)=C(c1ccccc1)c1ccccc1`, for which the growth inhibition was 21% (inactive).
In the case of `CCC/C(=N\O)S(=O)(=O)c1ccc(NN=O)nc1` it was -33% (inactive); in that of `COc1cc(Cc2n[nH]c(=S)n2-c2ccccc2)c(S(N)(=O)=O)cc1OC`, 0% (inactive).
In the case of `CC(=O)Nc1ccc(C(C)(C)c2ccc(C)cc2)cc1`, the growth inhibition was -1% (inactive).
Next, `CC(C)=NOc1ccc([N+](=O)[O-])cc1[N+](=O)[O-]`: 5% (inactive).
For the compound `CC(=O)Nc1ccc2c(c1)C(S)c1ccccc1-2` (stereo not given), the growth inhibition is -2% (inactive).
On to `CCN1CC(=O)N(C)C1=S`, for which the growth inhibition is -5% (inactive).
For `[O-][n+]1c(-c2ccccc2)c(Cl)c(-c2ccccc2)n1O`, the growth inhibition was 4% (inactive).
Next, `CCCCCCCCCCCCCCCCN(C)c1ccc(S(=O)(=O)O)cc1[N+](=O)[O-]`: 59% (inactive); `Cc1ccc2c(c1)-c1c(c3c(c4c1-c1cc(C)ccc1CC4)C(=O)OC3=O)CC2`: 9% (inactive); `C[N+](C)(CCO)Cc1ccccc1`: -4% (inactive).
As to `CCOC(=O)C(C)(C)Oc1ccc2c(=O)cc(-c3ccccc3)oc2c1`, the growth inhibition was -56% (inactive).
Next, `CS(=O)c1cc(=O)c2ccccc2s1` (stereo not given): 14% (inactive).
For the compound `COC(=O)c1c[nH]c2ccc(Br)cc12`, the growth inhibition is 23% (inactive).
In the case of `CCCCN1C(=O)C(=O)N(c2ccccc2)C1=O`, the growth inhibition was -5% (inactive).
With `Cc1cc(N)c2cc(OCCOc3ccc4nc(C)cc(N)c4c3)ccc2n1`, the growth inhibition was 91% (active).
As to `Cc1c2c(c(C)c3c4c(oc13)CCCC4)C=NCC2`, the growth inhibition is -5% (inactive).
Take `CCCC(c1ccc(O)cc1)c1ccc(O)cc1`: the growth inhibition was 0% (inactive).
Regarding `CC(C)=NNc1ncnc2nc[nH]c12`, the growth inhibition was -14% (inactive).
With `Clc1ccc(C2=Nc3ccccc3SC(c3ccc(Cl)c(Cl)c3)C2)c(Cl)c1` (stereo not given), the growth inhibition is 13% (inactive).
On to `N#Cc1c(Cl)nsc1-c1ccc([N+](=O)[O-])cc1`, for which the growth inhibition is 7% (inactive).
In the case of `C=CCSc1nc2ccccc2c(=O)n1Cc1ccco1` it was 43% (inactive); in that of `COC(=O)CSc1nc2[nH]c(SC)c(C(N)=O)c2c(=O)n1-c1ccccc1`, -14% (inactive).
As for `Cc1cc2oc3c(ccc(=O)n3C)c(=O)c2c(C)c1Cl`, the growth inhibition is 11% (inactive).
Take `CC(=O)SC1C(=O)N(C)C(SC(C)=O)C(=O)N1C` (stereo not given): the growth inhibition was -2% (inactive).
In the case of `CCCCCCCCCCCCCCCCOCC(Cl)COP(=O)(O)OP(=O)(O)OCC1OC(n2cc(C)c(=O)[nH]c2=O)CC1O` (stereo not given) it was 67% (inactive); in that of `CCCCCCCCCCNC(=O)CBr`, 6% (inactive).
In the case of `O=Cc1c(Cn2ccnc2)c2cc([N+](=O)[O-])ccc2n1Cc1ccccc1` it was 8% (inactive); in that of `C=C(C)C1CC2=C(O1)C(=O)c1ccccc1C2=O` (stereo not given), 11% (inactive).
In the case of `CC(C)C1=CC2=CCC3C(C)(C(=O)O)CCCC3(C)C2CC1` (stereo not given) (tested in a mixture with another compound) it was -3% (inactive); in that of `ClCC1CSC2(CCCCC2)O1` (stereo not given), -17% (inactive); in that of `Oc1cccc2ccc(SSc3ccc4cccc(O)c4n3)nc12`, 93% (active).
